# Test results reported in PubChem BioAssay AID1490 (National Center for Advancing Translational Sciences (NCATS), 2009).
# Where “and” joins values, the source holds several entries; their conditions need not be identical. Equal entries are not always repeated. Hit rate of the full screen: of about 310,000 compounds, about 11,000 (3.5%) were called active. Another 4% or so got no clear call; they are omitted. Only a selection was taken, and actives are over-represented in it overall. Values without a mark were called inactive. Calls come from the whole dose curve; as a rule, active = well fitted inhibition curve with a large enough effect; inconclusive = small, poorly fitted or top-dose-only effect, or another doubt; inactive = no such curve, though single readings can be large or run the other way.
# Target: 4'-phosphopantetheinyl transferase ffp (Bacillus subtilis) (UniProt Q9F4F7)
# Assay: qHTS Assay for Inhibitors of Bacillus subtilis Sfp phosphopantetheinyl transferase (PPTase);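 note: the enzyme is Sfp with the accession as filed and its product quenches rhodamine fluorescence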;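 for largest response in the series, negative = inhibition: 0% = enzyme reaction without inhibitor and -100% = no enzyme wells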
# Settings: Biochemical Sfp PPTase activity
# Procedure, shortened: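 With Hepes-Na pH 7.6 buffer containing 10 mM MgCl2, Sfp (15 nM) modified BHQ-2-YbbR (12.5 uM) using rhodamine-CoA (5 uM). Two reads 30 minutes apart at 525/598 nm yielded each well's rate.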
# Potency is the fitted concentration of half-maximal effect.
Compound,"largest response in the series, negative = inhibition",Potency
O=[N+]([O-])c1c(NCCO)cc(Sc2nc3ccccc3s2)c2nonc12,–,6.31 µM (active)
CCOc1cc2[nH]c(=O)n(Cc3ccc(C(=O)NCCCN4CCCC4=O)cc3)c(=O)c2cc1OCC,9.7%,–
COc1ccc(C(=O)NC2CC2)cc1OC1CCN(C/C=C/c2ccccc2)CC1,8.51%,–
CCCCC[C@H](O)/C=C/[C@@H]1[C@@H](CC(=O)CCC(=O)O)[C@@H](O)C[C@H]1O,-8.37%,–
COc1cccc(-n2c(=S)sc3c(=O)n(-c4ccccc4C)c(SCC(=O)O)nc32)c1,4.84%,–
CCOC(=O)c1ccc(N2C(=O)CC(N(C)Cc3ccccc3)C2=O)cc1 (configuration not stated),16.2%,–
CCOC(=O)c1c(NC(=O)Cn2nc(C(F)(F)F)cc2C)sc2c1CCC2,-2.66%,–
CC(C)CCNc1nc(N2CCCC2)c2c(c1C#N)CCN(C)C2,–,70.8 µM (active)
CCCCC(c1nnnn1CS(=O)(=O)c1ccc(C)cc1)N1CCC(C(N)=O)CC1 (configuration not stated),13.9%,–
Cc1ccc(NN=Nc2nc3c([nH]2)c(=O)n(C)c(=O)n3C)cc1,–,25.1 µM (active)
CNC(=O)c1c(NC(NC(=O)c2ccco2)C(=O)c2ccc(Cl)cc2)sc2c1CCCC2 (configuration not stated),–,25.1 µM (active)
Cc1ccc(NS(=O)(=O)c2ccc(C)c(NC(=O)COc3ccc4ccccc4c3)c2)c(C)c1,-28.6%,–
O=C(NC(Cc1c[nH]c2ccccc12)C(=O)O)/C(=C/c1ccco1)NC(=O)c1ccccc1 (configuration not stated),–,44.7 µM (active)
CCOCCCNC(=O)C1(O)c2cc(Br)ccc2NC(=O)N1c1ccc(C)c(C)c1 (configuration not stated),-2.61%,–
Cc1cc(Cl)nc(NC(=O)Nc2cccc(Cl)c2)n1,-3.29%,–
CCOc1ccc(-c2nnn(CC(=O)N3CCN(c4ccc(OC)cc4)CC3)n2)cc1OCC,20.4%,–
CCOc1ccc2[nH]c(=O)c(CN(CCCO)S(=O)(=O)c3ccc(F)cc3)cc2c1,2.06%,–
COc1cccc(CNC(=O)CN(C)S(=O)(=O)c2ccc3c(c2)c(=O)n(C)c(=O)n3C)c1,-4.3%,–
N#Cc1c(-c2ccc(Cl)cc2)c2c([nH]c1=S)CCCC2,-5.85%,–
Cc1nc2nc(SCC(=O)NCc3ccco3)nn2c(C)c1Cc1ccccc1,–,50.1 µM (active)
CCC(C)C(NC(=O)C1CCC(=O)N1C(=O)OCc1ccccc1)C(=O)NC(C(=O)N1CCCC1C(N)=O)C(C)CC (configuration not stated),18.8%,–
COc1ccc(C(C(=O)NCC2CCCO2)N(C(=O)Cn2nnc3ccccc32)c2ccc(NC(C)=O)cc2)cc1OC (configuration not stated),15.5%,–
Cn1ncc2c(N3CCCCC3)nc(NCCCO)nc21,14.5%,–

Compound,"largest response in the series, negative = inhibition",Potency
CC1CCN(C(=S)c2cccc(O)c2)CC1,–,25.1 µM (active)
Cc1cc(NC(=O)CCC(=O)N(CC(=O)NCC2CCCO2)c2ccccc2)no1 (configuration not stated),-5.59%,–
O=C(c1ccc(Cl)c(S(=O)(=O)N2CCCCC2)c1)N1CCCCCC1,16.4%,–
O=c1[nH]c2ccccc2n2c(-c3ccccc3)nnc12,–,1.26 µM (active)
O=C(Nc1ncc([N+](=O)[O-])s1)C1COc2ccccc2O1 (configuration not stated),-25.4%,–
Cc1cc(NC(=O)c2ccco2)c(=O)n(Cc2c(F)cccc2Cl)c1,-1.88%,–
c1ccc(NCc2cccc3ccccc23)nc1,-7.37%,–
O=C(Cn1nc(C(=O)O)c2ccccc2c1=O)Nc1ccc(F)cc1,1.99%,–
COCCNC(=O)c1ccc2c(c1)ncn2-c1ccc(C)c(Cl)c1,6.27%,–
O=C(NCc1ccc(Cl)cc1)c1cc2c(nc3sccn32)s1,–,50.1 µM (active)
COCCCNCCOCCOc1ccc(Cl)cc1Br,1.66%,–
C=CCn1c(C)cc(C(=O)CN2C(=O)c3ccccc3C2=O)c1C,1.15%,–
C=CCOc1ccc(/C=C2\SC(=S)N(CCC(=O)O)C2=O)cc1,6.13%,–
CCOc1ccc(S(=O)(=O)NCCCn2ccnc2)cc1NC(C)=O,13.6%,–
CCN1/C(=C/C(=S)Nc2ccccc2)Sc2ccccc21,–,14.1 µM (active)
Cc1cccc(NC(=O)NC(=S)NC(=O)c2ccccc2)c1,18.4%,–
CCn1c(CNC(=O)c2cc(OC)c(OC)c(OC)c2)cc2cc(C)ccc21,-13.9%,–
COc1ccc(NC(=O)c2cccc(Cl)c2)c[n+]1[O-],-0.333%,–
NNC(=O)c1nnn(-c2nonc2N)c1CN1CCCC1,14.1%,–
Cc1ccc(C)c(NC(=S)NNC(=O)c2csc(C)c2)c1,9.77%,–
CC1(C)Cc2ccccc2-c2[nH]c(=S)[nH]c(=O)c21,2.54%,–
CCOC(=O)c1ccc(NC(=O)Cc2cccs2)cc1,0.409%,–
COc1ccccc1C(=O)N/C(=C/c1ccc2c(c1)OCO2)C(=O)Nc1cccc(C(=O)O)c1,-9.69%,–

Compound,"largest response in the series, negative = inhibition",Potency
O=C(NCc1ccc(Cl)cc1)NCc1ccc(Cl)cc1,-3.32%,–
FC(F)Oc1ccc(NC(=S)NCc2ccco2)cc1Cl,-3.21%,–
Cc1cc(O)ccc1-c1cnc2ccccc2n1,–,50.1 µM (active)
O=C(NC1CCCC1)C(c1ccco1)N(C(=O)c1csnn1)c1ccccc1 (configuration not stated),19.9%,–
Cc1cccc2c1-c1sc(C(=O)NCCCN3CCc4ccccc4C3)cc1CO2,–,44.7 µM (active)
Cc1csc(NC(=O)c2ccc(-c3ccc(Cl)cc3Cl)o2)n1,1.33%,–
CC(C)NS(=O)(=O)c1ccc(OCC(=O)NC2CCCCCC2)cc1,6.32%,–
CC1=C(C)CC2C(=O)N(c3cccc4ccccc34)C(=O)C2C1 (configuration not stated),–,39.8 µM (active)
CC(C)N1CCc2c(sc(NC(=O)Cc3ccccc3)c2C#N)C1,11.3%,–
CN(Cc1ccccc1)S(=O)(=O)c1nnc(NC(=O)c2ccccc2F)s1,16.4%,–
CC(=O)N1CCN(C(=O)C2(NC(=O)Nc3ccc(C)cc3)CCCCC2)CC1,14.1%,–
CC(C)N(C(=O)Cn1cc(S(=O)(=O)CC(=O)N2CCOCC2)c2ccccc21)C(C)C,4.5%,–
CSc1nc2sc3c(c2c(=O)[nH]1)CCc1ccccc1-3,2.54%,–
O=C(CN1C(=O)COc2ccccc21)Nc1ccc(F)cc1,–,50.1 µM (active)
CCOc1cc(NC(=O)Nc2ccccc2)c(OCC)cc1NC(=O)CC,17.2%,–
O=C1/C(=C\c2ccsc2)NC(=S)N1c1ccccc1,4.5%,–
COC(=O)c1ccc(OCC(=O)NC(C)(C)C)cc1,-10.7%,–
CCOC(=O)c1c(C)nn(-c2ncccc2NC(=O)CCC(=O)O)c1C,–,89.1 µM (active)
S=c1ccc2ccccc2[nH]1,-21.1%,–
COc1ccccc1N1CCN(CC(=O)NC(=O)NCc2ccco2)CC1,7.58%,–
O=c1[nH]c(-c2ccccc2)c(-c2ccccc2)[nH]1,2.86%,–
CSc1ncccc1C(=O)Nc1ccc(C)cn1,10.7%,–
Fc1ccc(/C=N/Nc2nc(-c3cccnc3)nc3ccccc23)cc1,–,31.6 µM (active)

Compound,"largest response in the series, negative = inhibition",Potency
CC(C)c1nc(CNC(=O)CC2C(=O)NCCN2Cc2cccc(F)c2F)cs1 (configuration not stated),7.23%,–
O=C(c1ccccc1)N1CCN(c2ccc([N+](=O)[O-])c(NCc3ccco3)c2)CC1,10.8%,–
CC1(c2ccc3ccccc3c2)NC(=O)NC1=O (configuration not stated),12%,–
COc1ccc(CCCOC(Cn2ccnc2)c2ccc(OC)cc2)cc1 (configuration not stated),10.3% and -14.1%,–
O=S(=O)(NC1CCCCC1N1CCC(O)CC1)c1ccc(Cl)cc1 (configuration not stated),10.1%,–
O=C1COc2ccc(S(=O)(=O)Nc3ccc(OC(F)(F)F)cc3)cc2N1,25.6%,–
O=C(NCc1ccc2c(c1)OCO2)C(=O)NCC1OCCN1S(=O)(=O)c1ccc(F)cc1 (configuration not stated),4.15%,–
Cc1csc(NC(=O)CN2CCCCCC2)n1,–,79.4 µM (active)
O=C(Nc1ccccc1)/C(=C\c1ccco1)NC(=O)c1ccco1,–,44.7 µM (active)
COC(=O)[C@@]1(Cc2ccccc2)[C@H]2c3cc(C(=O)N4CCCC4)n(Cc4ccc(C)o4)c3C[C@H]2CN1C(=O)c1ccccc1,–,56.2 µM (active)
Cc1ccc(S(=O)(=O)N(C)C)cc1NC(=O)c1ccccc1Br,14%,–
Cc1cccc(Nc2nc(-c3ccccc3)cs2)n1,-27.9%,–
O=C(Nc1ccccc1)c1ccco1,19.8%,–
CC1CCN(S(=O)(=O)c2ccc3c(ccn3CC(=O)O)c2)CC1,13.3%,–
CCN(CC(=O)NC(=O)NCc1ccccc1)Cc1nc2ccccc2c(=O)[nH]1,-53%,–
CCCN1CCN(C(=O)CCCNC(=O)c2ccc(Cl)cc2)CC1,8.54%,–
CCCc1cc(C(=O)Nc2ccc(Cl)cn2)cs1,2.86%,–
Cc1cc(C)cc(NC(=S)NCCCN2CCOCC2)c1,3.01%,–
Cc1ccccc1C(=O)Nc1ccc(N2CCCCCC2)cc1,-8.31%,–
COc1ccc(C2(O)C(=O)Nc3ccccc32)cc1 (configuration not stated),5.11%,–
COC(=O)C1(C)C=CC2(CCCCC2)N1C(C)=O (configuration not stated),-0.895%,–
CC1CC(C)CN(C(=O)C2CC(=O)N(c3ccc(F)cc3)C2)C1 (configuration not stated),0.935%,–
Cc1ccc(C)c(NC(CC(=O)c2ccccc2)C(=O)OCC(=O)c2cccs2)c1 (configuration not stated),–,39.8 µM (active)
